Data published in PubChem BioAssay AID588590 (National Center for Advancing Translational Sciences (NCATS), 2011).
Hit rate of the full screen: of about 390,000 compounds, about 4,000 (1%) were called active. Inconclusive results (about 7%) are left out. Calls come from the whole dose curve; as a rule, active = well fitted inhibition curve with a large enough effect; inconclusive = small, poorly fitted or top-dose-only effect, or another doubt; inactive = no such curve, though single readings can be large or run the other way. Many of the other results were omitted from the sample, so actives are more common in it than they were.

The compounds below were run against DNA polymerase iota (Homo sapiens) (UniProt Q9UNA4) (assay: qHTS for Inhibitors of Polymerase Iota). Details: Pol iota fluorescent replication assay, 10 min; series mostly up to 115 µM; activity, negative = inhibition: at the top concentration.
Sequence of DNA polymerase iota (Homo sapiens) (Q9UNA4 whole entry, looked up): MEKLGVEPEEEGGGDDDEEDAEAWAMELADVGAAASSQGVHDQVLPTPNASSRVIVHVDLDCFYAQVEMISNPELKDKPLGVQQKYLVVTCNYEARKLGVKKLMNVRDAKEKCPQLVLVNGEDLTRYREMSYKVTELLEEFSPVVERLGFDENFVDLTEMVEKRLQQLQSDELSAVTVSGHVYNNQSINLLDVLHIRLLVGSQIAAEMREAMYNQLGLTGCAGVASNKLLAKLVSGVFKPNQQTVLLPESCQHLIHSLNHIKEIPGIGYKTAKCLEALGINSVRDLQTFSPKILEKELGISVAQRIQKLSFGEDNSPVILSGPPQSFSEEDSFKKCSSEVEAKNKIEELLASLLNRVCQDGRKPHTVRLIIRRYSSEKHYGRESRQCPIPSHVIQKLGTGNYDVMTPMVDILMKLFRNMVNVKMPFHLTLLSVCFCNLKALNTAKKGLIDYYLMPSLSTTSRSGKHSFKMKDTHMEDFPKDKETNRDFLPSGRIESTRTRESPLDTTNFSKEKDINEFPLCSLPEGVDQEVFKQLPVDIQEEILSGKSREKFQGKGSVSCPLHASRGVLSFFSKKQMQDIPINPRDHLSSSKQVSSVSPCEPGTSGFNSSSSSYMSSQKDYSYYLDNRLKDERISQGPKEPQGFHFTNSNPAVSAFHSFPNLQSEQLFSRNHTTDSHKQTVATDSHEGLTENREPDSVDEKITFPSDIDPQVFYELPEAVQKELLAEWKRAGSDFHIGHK
From the text: DNA polymerases, such as Pol iota, are specifically involved in DNA repair. Pol iota specifically plays an important role in translesion synthesis, where the normal high-fidelity DNA polymerases cannot proceed and DNA synthesis stalls. […] Thus, while pol eta's (and most likely iota's) normal function is to protect humans against the deleterious consequences of DNA damage, under certain conditions they can have deleterious effects on human health. As a consequence, we propose to utilize a high throughput replication assay to identify small molecule inhibitors of pol iota.
In a collaboration between the National Institute of Child Health & Human Development (NICHD) and NIH Chemical Genomics Center, a high-throughput, fluorescent screen was developed to screen the NIH Molecular Libraries Small Molecule Repository (MLSMR). This screen is used to identify inhibitors of pol iota.
NIH Chemical Genomics Center [NCGC]
NIH Molecular Libraries Probe Centers Network [MLPCN]
Assay Submitter (PI): Roger Woodgate, NICHD)
Three microliters of reagents (buffer in column 3 and 4 as negative control and 10 nM Pol iota in columns 1, 2, and 5-48) will be dispensed into 1,536-well black solid-bottomed plate. Compounds (23 nL) will be transferred via Kalypsys pin tool equipped with 1536-pin array. The plates will then be incubated for 15 min at room temperature, and 1 µL substrate (50 nM final concentration) will be added to start the reaction and kinetically read twice at 0 min and 10 min on the Viewlux reader.
Potency is the fitted concentration of half-maximal effect.

SMILES | activity, negative = inhibition | Potency
CCC(Sc1nnc(-c2ccc(OC)cc2)c(-c2ccc(OC)cc2)n1)C(=O)NC1CCCCC1 (configuration not stated) | 9.48% (inactive) | –
CCCc1cc(-c2n[nH]c(=S)n2CC)c2ccccc2n1 | 3.81% (inactive) | –
Cc1cc2nn(-c3ccc(Cl)cc3)nc2cc1NC(=O)C(C)C | -5.65% (inactive) | –
COc1cc(CNCCSc2nnnn2C)ccc1OCc1c(F)cccc1Cl | -4.04% (inactive) | –
COc1ccccc1-n1c(-c2cc(-c3ccco3)[nH]n2)n[nH]c1=S | – | 8.91 µM (active)
CCCN1CCN(CCCNC(=O)c2cnn(-c3ccc(C)cc3)c2-n2cccc2)CC1 | 15% (inactive) | –
Cc1oc2c(c1C(=O)N1CCOCC1)C(=O)c1ccccc1C2=O | -7.65% (inactive) | –
CCCOc1ccc(Cn2c(O)cc(=O)[nH]c2=O)cc1 | – | 22.4 µM (active)
COc1ccc(N2CCN(C(=O)CNC(=O)c3ccc(C(C)(C)C)cc3)CC2)cc1 | 21.1% (inactive) | –
CCOc1ccc(/C=C(\C#N)c2nc3ccccc3c(=O)[nH]2)cc1OC | 17.8% (inactive) | –
NC(=O)C[n+]1cccc(C(N)=O)c1 | 24.1% (inactive) | –
CC(C)(C)OC(=O)N(Cc1ccco1)S(=O)(=O)c1ccccc1Br | 4.06% (inactive) | –
CCOC(=O)c1cccc(NC(=O)c2cc(S(=O)(=O)N3CCCC(C)C3)cn2C)c1 (configuration not stated) | 3.29% (inactive) | –
Cc1ccc(-n2c(=O)c3cccnc3n2CC(=O)NCc2ccc(F)cc2)cc1C | 22.8% (inactive) | –
Cc1cccc(OCC(=O)NCCNC(=O)c2cccnc2)c1 | -19.7% (inactive) | –
COc1ccc2[nH]c(C(=O)N/N=C/c3cc(OC)c(OC)c(OC)c3)cc2c1 | – | 17.8 µM (active)
COc1ccccc1CNc1nc2ccc(Cl)cc2n2cnnc12 | 2.76% (inactive) | –
COc1ccc(CNC(=O)CCC(=O)Nc2nnc(C(C)C)s2)cc1 | 39.1% (inactive) | –
CC(C)(C)n1ncc2c(=O)n(Cc3c(Cl)cccc3Br)cnc21 | 23.4% (inactive) | –
O=C(NCC(=O)N1CCN(c2ccccc2O)CC1)c1ccc2ccccc2c1 | – | 89.1 µM (active)
Nc1ncnc2nnsc12 | -2.97% (inactive) | –
O=C(Cn1ncn2nc(-c3cccs3)cc2c1=O)NCc1cccc(Br)c1 | 8.76% (inactive) | –
CCc1nn(CC(=O)Nc2cccc(C)c2C)c(=O)c2cc3sccc3n12 | -1.22% (inactive) | –
CCNC(=O)c1sccc1-n1cccc1 | -2.91% (inactive) | –
COc1ccccc1CNC(=O)c1ccc(CS(=O)c2ccccc2Cl)o1 (configuration not stated) | -3.31% (inactive) | –
Oc1ccccc1-c1nc2ccc(Cl)cn2c1Nc1ccc2c(c1)OCCO2 | 15.2% (inactive) | –
C=CCC1=C/C(=C\c2c(N)n3nc(CC(=O)N4CCOCC4)sc3nc2=O)C=C(OC)C1=O | – | 22.4 µM (active)
